Among the data in PubChem BioAssay (NCI) are growth values, retold here.

About 83,000 compounds went through this panel and 20% of them were active in at least one assay; those are over-represented in the sample as a whole.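 In brief: 96-well plates, 48 h treatment, single concentration, percent growth endpoint.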 Active and inactive are the calls of the source. How the source made its calls: active means growth percent below 10; inactive means the rest.

The test has as its system MDA-MB-468 breast. The experiment in a line: NCI-60 one-dose screen, 48 h (100 = growth as untreated, 0 = no growth, -100 = all killed). The conditions noted are these: 10 µM unless noted.
Regarding `C1CN(CC2CCC(CN3CCOCC3)O2)CCO1` (stereo not given), the growth is 102% (inactive).
For `O=C(CCl)N1c2ccccc2Sc2ccc3ccccc3c21` the value was -76.1% (active); for `COc1cc(CSc2nc3ccc(C)cc3c(=O)n2Cc2ccccc2)cc(OC)c1OC`, -25.1% (active); for `Cc1ccc(CSCc2ccc(C(=O)NC3CC3)o2)cc1`, 49.2% (inactive).
For `CNC(=O)c1cc(Oc2ccc3nc(NC(=O)c4cccc(C(F)(F)F)c4)sc3c2)ccn1` the value was 106% (inactive).
`NC(=O)CSc1nc(-c2ccc(F)cc2)cc(-c2ccco2)n1`: the growth was 71.7% (inactive).
For `COc1ccc(Br)cc1NC(=O)Nc1cccc2c1ccn2Cc1ccnc(N)c1` the value was -14.4% (active); for `O=C(N=Nc1c(Cl)c(O)c2ccccc2c1O)C(=O)Nc1cccc(C(F)(F)F)c1`, 80.8% (inactive).
For `NC(=O)SCC(=O)Nc1ccccc1-c1ccccc1` the value was 99.9% (inactive); for `CSc1ccc(OC(C)=O)cc1C`, 93.8% (inactive); for `Cn1cc(-c2csc(-c3cn(CCN)c4ccc(Br)cc34)n2)c2cccnc21`, 28.6% (inactive).
As for `COc1cc2c(cc1O)c(=O)n(CCN(C)C)c1c3cc4c(cc3ncc21)OCO4`, the growth was -57.9% (active).
On to `O=c1cc(-c2nccc3c2[nH]c2ccccc23)c2cc(Cl)ccc2o1`, for which the growth is 2.37% (active).
As for `COc1cc2c3c(n(CCCNCC4CC4)c(=O)c2cc1OC)-c1cc2c(cc1C3=O)OCO2`, the figure is 41.4% (inactive); as for `COc1ccc(C2CC(c3ccc(Nc4ccnc5cc(Cl)ccc45)cc3)=NN2C(C)=O)cc1` (stereo not given), 65.3% (inactive); as for `COc1ccc(-c2nnc(/N=C3/C(=O)Nc4ccc(Br)cc43)o2)cc1`, 90.7% (inactive).
On to `c1cc(C2CCCCC2)ccc1OCCCCCCN1CCNCC1`, for which the growth is 1.63% (active).
On to `O=c1cc(Cc2ccc([N+](=O)[O-])cc2)[nH]c(=O)[nH]1`, for which the growth is 105% (inactive).
As for `COc1cc(OC)c(/C=C/S(=O)(=O)Cc2ccc(OC)c(NCC(=O)O)c2)c(OC)c1`, the figure is -4.64% (active).
Regarding `O=C1c2c(c(=O)[nH]c3ccccc23)CCN1Cc1ccccc1`, the growth is 101% (inactive).
As for `O=C(CNC(=O)c1cccc2ccccc12)Nc1ccccc1Oc1ccccc1`, the figure is 19.7% (inactive); as for `C=C(C)[C@@H]1CC[C@]2(C)[C@H](CC=C3[C@@H]4CC(C)(C)CC[C@]4(CO)CC[C@]32C)[C@@]1(C)CCCN`, -56.3% (active).
For `CCN(C(=O)CN1CCN(c2cc3c(cc2F)c(=O)c(C(=O)O)cn3C2CC2)CC1)c1nc(-c2ccc(OC)cc2)cs1` the value was 60.9% (inactive); for `COc1ccc(C2CC(c3ccc(Nc4nc(Nc5ccc(F)cc5)nc(Nc5ccc(Cl)cc5)n4)cc3)=NN2C(C)=O)cc1` (stereo not given), 104% (inactive); for `COc1cc(C2CC(c3ccc4c(c3)OCO4)=NN2C=O)cc(OC)c1OC` (stereo not given), -12.7% (active).
As for `CCC(C)(O)Cc1ccc(Cl)cc1` (stereo not given), the figure is 101% (inactive); as for `Oc1ccc(CN2CCC(N3CCOCC3)CC2)c2cccnc12`, 36.6% (inactive); as for `CN1C(=O)N(C)C2C1NC(=S)N2/N=C/C=C/c1ccccc1[N+](=O)[O-]` (stereo not given), 6.39% (active).
In the case of `c1ccc(-c2nn(-c3ccccc3)[n+](-c3ccccc3-c3ccccc3)n2)cc1`, the growth is -38.6% (active).
As for `COc1cc(OC)cc(N2C(=O)N(Cc3ccc(C(C)(C)C)cc3)c3ccccc3S2(=O)=O)c1`, the figure is 51.8% (inactive).
For `CC1(C)N=C(N)N=C(N)N1c1cccc(/C=C/C=C/c2cccc([N+](=O)[O-])c2)c1` the value was 16.2% (inactive).
As for `CCOc1cc2c(cc1OCC)C(c1cc(OC)c(O)cc1Cl)NCC2` (stereo not given), the figure is 61.4% (inactive); as for `O=C(OCC1CC2(Cl)C(Cl)=C(Cl)C1(Cl)C2(Cl)Cl)C1C(C(=O)OCC2CC3(Cl)C(Cl)=C(Cl)C2(Cl)C3(Cl)Cl)C2(Cl)C(Cl)=C(Cl)C1(Cl)C2(Cl)Cl` (stereo not given), 107% (inactive); as for `O=C(N=Nc1c(O)[nH]c2ccc(F)cc12)c1cc2ccccc2[nH]1`, 124% (inactive).
For `C=C1C(=O)O[C@H]2[C@H]1CC/C(COC(=O)CCCC(=O)OC/C1=C/CC[C@@]3(C)O[C@H]3[C@H]3OC(=O)C(=C)[C@@H]3CC1)=C\CC[C@@]1(C)O[C@@H]21`, the growth was -19.1% (active).
For `O=C1NC(=O)/C(=C/c2c(-c3ccccc3)nc3sc(COc4ccccc4)nn23)S1` the value was 98.9% (inactive); for `COC(=O)c1c2c(c(C)[n+]([O-])c1C)C(=O)C(NCc1cccc(Cl)c1)=CC2=O`, -26.3% (active); for `COc1cc2c(c(OC)c1OC)CCC(c1cccc(NC(=O)c3cccc(Br)c3)c1)O2` (stereo not given), 75.2% (inactive).
For `COc1cc2c(cc1-c1c(C)noc1C)ncc1nc(C3CCCCC3)n([C@@H](C)COC(F)F)c12` the value was 32.6% (inactive); for `Cc1ccc(CCCC(=O)O)c(C)c1`, 91.7% (inactive).
